The list is not random: actives were taken first. Their share in the collection is about 28%.
CYP2C9 act = activators of human CYP2C9; recombinant CYP2C9, luciferin-H conversion, luminescence; hits give high values; factor 1 = untreated enzyme, 0 = blocked; activation factor at 5 µM; hit rate 1.4% among 96,000; AID 1024;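 active = activation factor of 2 or more for CYP2C9 at a 5 µM dose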;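 note: 0 = sulfaphenazole-blocked wells and 1 = vehicle-only wells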
hDAT+cocaine = changed human dopamine transporter uptake under cocaine IC80; hit rate 1.3% among 110,000; LLC-PK1 hDAT cells, [14C]-dopamine uptake with cocaine IC80; actives deviate in either direction; B-score at 10 µM; Q01959;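 active = Z score or B-score, a plate-position-corrected score, falls beyond the plate's 99.7% confidence bounds, in either direction; inactive = both scores lie inside the 99.7% bounds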;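 note: scored against the spread of the other compound wells on the same plate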
D1 allo mod = D1 dopamine receptor (human) allosteric modulation; P21728; HEK293 D1, CRE-luciferase, dopamine EC30 potentiation; actives deviate in either direction; B-score at 10 µM; hit rate 5.9% among 58,000; AID 641;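 active = luminescence count or its row- and column-corrected plate score outside the 99.7% band of the plate's sample wells, on either side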
CYP2C9 inhib = blocks human cytochrome P450 2C9; AID 777; hit rate 20% among 96,000; inhibition, % at 5 µM; P11712; CYP2C9 Supersomes, luciferin-H conversion, luminescence;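 active = blocking of liver enzyme CYP2C9 beyond about 50% at 5 µM, limit read from the data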
CYP2C19 act = increases human CYP2C19 enzyme activity. P33261. recombinant CYP2C19, luciferin-H EGE luminescence; hits give high values; 0 = fully inhibited enzyme, 1 = untreated enzyme. activation factor at 5 µM. 96,000 tested, under 10 active. AID 1025;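 active = activation factor of at least 2 at 5 µM in the primary screen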;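 note: 0 = wells with 2.5 mM tranylcypromine and 1 = vehicle-only wells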
Target sequence (P33261 whole entry, looked up): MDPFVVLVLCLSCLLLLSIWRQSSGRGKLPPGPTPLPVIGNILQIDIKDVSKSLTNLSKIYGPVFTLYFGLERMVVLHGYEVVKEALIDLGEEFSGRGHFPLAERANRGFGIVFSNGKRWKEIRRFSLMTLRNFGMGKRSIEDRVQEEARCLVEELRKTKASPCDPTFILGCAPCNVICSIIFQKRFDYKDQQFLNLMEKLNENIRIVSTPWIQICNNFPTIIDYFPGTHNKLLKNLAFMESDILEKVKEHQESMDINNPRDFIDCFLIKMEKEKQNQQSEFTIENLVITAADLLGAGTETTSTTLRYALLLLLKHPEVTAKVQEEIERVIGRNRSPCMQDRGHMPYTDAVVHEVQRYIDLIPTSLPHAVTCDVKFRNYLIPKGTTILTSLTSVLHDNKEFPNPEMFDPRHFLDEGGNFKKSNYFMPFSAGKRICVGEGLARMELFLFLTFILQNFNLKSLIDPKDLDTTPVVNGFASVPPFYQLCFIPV
CYP2C19 inhib = inhibitors of human CYP2C19; P33261; CYP2C19 Supersomes, luciferin-H EGE luminescence, 30 min; inhibition, % at 5 µM; hit rate 21% among 96,000; AID 778;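 active = CYP2C19 inhibition above a set limit at 5 µM in the primary screen, cut at about 50% in these data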;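 note: plate controls were negative control wells for no effect and 2.5 mM tranylcypromine positive control for full effect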
Starred values were filed as active, the others as inactive; x = not tested or not shown.

SMILES	CYP2C9 act	hDAT+cocaine	D1 allo mod	CYP2C9 inhib	CYP2C19 act	CYP2C19 inhib
CCCOc1ccc2ccccc2c1/C=N/n1c(C)nnc1-n1nc(C)cc1C	0.8	0.73	x	18	0.2	83*
CCc1ccc(/C=N/Nc2nn[nH]n2)cc1	x	-0.28	x	x	x	x
COc1ccc(N2CCN(c3nc(NCCO)nc(N4CCOCC4)n3)CC2)cc1	0.2	0.11	-0.28	80*	0.4	59*
CCc1ccc(NC(=O)CSc2nnc(CNC(=O)c3c(F)cccc3Cl)o2)cc1	0.5	-1.1	0.14	52*	0.8	21
COc1ccc(OC)c(S(=O)(=O)N2CCc3ccccc32)c1	1.2	-0.4	x	-21	0.2	77*
COc1cc(C(=O)NCCCNc2nc3cc(C)cc(C)c3cc2C#N)cc(OC)c1OC	0.5	1.8	x	50	0.4	57*
COc1ccc(-c2nc(CS(=O)CC(=O)N3CCCC3)c(C)o2)cc1 (stereo unspecified)	0.3	1.1	0.072	71*	0.8	21
O=C(CN1CCOCC1)Nc1ccccc1NC(=O)C1CCN(c2ncccn2)CC1	0.9	0.83	-1.1	12	0.7	29
C=CCSc1nnc2c(n1)OC=Nc1ccccc1-2	0.8	0.52	-0.35	20	0.5	49
Cn1nnnc1SCc1cn2cccnc2n1	1.2	-0.054	0.02	-16	1.2	-16
O=C(Cn1cc2c(n1)CCCCC2)NCc1cccs1	x	0.032	0.26	x	x	x
CCCCn1c(-c2csc3ccccc23)n[nH]c1=S	0.1	x	x	89*	0	97*
COc1cccc(C2=NOC(C(=O)NCCN3CCOCC3)C2)c1 (stereo unspecified)	1	-0.65	-0.7	3	1.1	-6
Cn1c(=O)c2c(n(C)c1=O)=NC1(CCCCC1)N=2	0.9	-0.026	0.62	13	0.9	12
Cc1onc(-c2ccccc2Cl)c1C(=O)Nc1ccc(-c2nnc3n2CCCCC3)cc1	1	-0.62	-0.36	3	0.8	18
Cc1ccc(O)c(C(=O)c2cnn(C(=O)Cc3csc(C)n3)c2)c1	0.2	0.0026	-0.83	77*	0.7	28
CC1CC(C)CN(C(=O)CSc2nnc(-c3ccc(Cl)cc3)o2)C1 (stereo unspecified)	0.9	-0.0047	-0.35	6	0.2	81*
CCCCN(CCCC)S(=O)(=O)c1ccc(NC(=O)CN2CCOCC2)cc1	0.1	0.5	x	91*	0.3	72*
Cc1ccnn2cc3c(=O)n(C)c(=O)n(C)c3c12	0.8	x	x	17	1	-2
CCOC(=O)C1CN(S(=O)(=O)c2ccc(C)cc2)CCN1S(=O)(=O)c1ccc(C)cc1 (stereo unspecified)	0.2	-0.018	-1.1	78*	0	96*
Clc1ccccc1/C=N/c1cc(-c2ccccc2)nn1-c1ccccc1	1	x	x	-4	1.1	-8
CC(C)CNC(=O)c1ccccc1NC(=O)Nc1ccccc1	0.5	-0.4	x	52*	0.7	32
O=C(O)CCSc1nnnn1-c1ccccc1	1.1	-0.021	-0.027	-14	1.1	-14
CCOc1cc(C2NC(=O)NC(C)=C2C(=O)OCc2ccccc2)ccc1O (stereo unspecified)	0.3	0.23	0.012	71*	0.4	59*
COc1cc([N+](=O)[O-])ccc1NC(=O)CCCOc1ccccc1	0.6	x	x	35	0.4	64*
SMILES	CYP2C9 act	hDAT+cocaine	D1 allo mod	CYP2C9 inhib	CYP2C19 act	CYP2C19 inhib
O=C1CC(c2ccc(F)cc2)CC(O)=C1C1NCCc2ccccc21 (stereo unspecified)	1	0.73	x	2	1.1	-7
O=C(CCCC(=O)N(CC(=O)NC1CCCC1)Cc1ccc(F)cc1)Nc1ccccn1	0.5	-0.72	-0.23	52*	0.6	44
O=C(NC1CC1)C1=NOC(CNc2ncc(C(F)(F)F)cc2Cl)C1 (stereo unspecified)	2.4*	0.96	x	-139	0.2	85*
COc1ccccc1C(c1nnnn1Cc1ccccc1)N1CCN(c2nc3ccccc3s2)CC1 (stereo unspecified)	0.4	-0.24	0.11	56*	0.5	47
O=C(NCc1ccccn1)Nc1ccc(Cl)c(Cl)c1	x	0.82	-1.3	x	x	x
O=C(NCc1ccco1)NC12CC3CC(CC(C3)C1)C2	1	-0.88	0.43	-2	0.9	8
OCCNc1nc(Nc2ccccc2Oc2ccccc2)nc(N2CCCC2)n1	x	-0.2	x	x	x	x
C=CCn1c(SCC(=O)NCC2CCCO2)nc2scc(-c3ccco3)c2c1=O (stereo unspecified)	0.2	2.6*	1.1	81*	0.2	78*
O=S(Cc1ccccc1)CC(O)(c1ccc(Cl)cc1)c1ccc(Cl)cc1 (stereo unspecified)	0.8	0.37	x	24	0.1	85*
CC(C(=O)O)c1ccc(N2Cc3ccccc3C2=O)cc1 (stereo unspecified)	x	0.78	x	x	x	x
COc1ccc(N=C(N(C)C)P(=O)(N(C)C)N(C)C)cc1	1.1	-0.84	-0.64	-8	0.9	8
O=C(CSc1nnc(-c2ccc(S(=O)(=O)N3CCCC3)cc2)n1CC1CCCO1)NC1CC1 (stereo unspecified)	1.2	0.29	0.32	-20	1.2	-17
O=C(/C=C/c1ccco1)NC(=S)Nc1cccc(-c2nc3ccccc3o2)c1	0.6	0.1	x	39	0.9	13
CCOC(=O)Cc1c(C)nc2c(-c3ccc(OC)cc3)c(C)nn2c1C	0.6	0.85	x	40	0.8	18
Cc1ccc(-n2c3c(c(=O)[nH]c2=O)C(C(F)(F)F)(C(F)(F)F)NC(=O)N3)cc1	1	-0.44	x	1	1.1	-9
Brc1ccc2c(c1)C(c1ccc(N3CCOCC3)cc1)=NNC(c1cccs1)=N2	0.5	0.54	x	50	0.6	41
CCCN(CCC)S(=O)(=O)c1ccc(C(=O)Nc2ccc(OCC(=O)N3CCOCC3)cc2)cc1	0.2	0.17	x	80*	0.8	20
CCOC(=O)N1CCC(NC(=O)Cc2ccc(-n3c(=O)[nH]c4ccccc4c3=O)cc2)CC1	x	x	-0.06	x	x	x
CSc1ccccc1-c1nnc(-c2ccc(C)cc2)o1	1.5	0.39	x	-46	0.9	13
CSc1nnc2n(C3CCCCC3)c(=O)c3c4c(sc3n12)CCCC4	0.7	x	x	32	0.8	24
CCCCOc1ccccc1C1NC(=O)NC(C)=C1C(=O)OCCOCC (stereo unspecified)	0.3	0.34	1	75*	0.3	70*
Cc1cccc(CC2CC(=O)N(c3ncccn3)C2=O)c1 (stereo unspecified)	1	-0.054	-0.027	0	0.9	7
CCOc1cc(C)nc(NCc2ccccc2)n1	1	0.67	x	1	0.7	34
CCOc1ccc(NC(=O)CN2C(=O)C3CCCN3C2=O)cc1 (stereo unspecified)	1	-0.0071	0.6	2	1.1	-9
CN1C=CC2=C(C#N)C(N)C(C#N)(C#N)[C@H](c3ccccc3)[C@H]2C1 (stereo partly specified)	x	-0.11	x	x	x	x
CCOC(=O)CSc1ncc(OC)c(=O)[nH]1	1.1	1	x	-7	1	1
Cc1nc(C)c(NC(=O)N2CCc3ccccc32)cc1NC(=O)N1CCc2ccccc21	0.2	0.32	-0.79	77*	0.5	52*
